Compounds without any hit were thinned out: in the full panel of roughly 83,000, 20% have a hit.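 Plates (96-well) were seeded with cells, treated with compound at one concentration, and incubated for 48 hours before percent growth was determined.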 Unmarked numbers belong to inactive results. Activity calls are given as the source filed them. How the source made its calls: active means growth percent below 10; inactive means the rest.

Assay in all cases: NCI-60 one-dose screen, 48 h (100 = growth as untreated, 0 = no growth, -100 = all killed)
Assay [1] concerns BT-549 breast. The conditions noted are these: 10 µM.
Assay [2] relates to MDA-MB-435 melanoma. The conditions noted are these: 10 µM.
Assay [3] concerns SW-620 colon. To be noted: 10 µM.
In assay [4] the test system is MCF7 breast. The conditions noted are these: 10 µM unless noted.
In assay [5] the test system is HCT-116 colon. The conditions noted are these: 10 µM.
The test system of assay [6] is HCC-2998 colon. The conditions noted are these: 10 µM.
Assay [7] relates to KM12 colon. The conditions noted are these: 10 µM.

For `CS(=O)CC1=NC(=N)N=C1CS(C)=O` (centres undefined), the growth is 110% in assay [1]; 109% in assay [2]; 108% in assay [3]; 95% in assay [4]; 102% in assay [5]; 104% in assay [6]. In assay [7], the growth was 108%.

With `Nc1nc(N)c(N=Nc2ccc(C(=O)O)cc2)c(N)n1`, the growth in assay [1] was 97%; in assay [2], 103%; in assay [3] it was 90.8%; in assay [4] it was 104%; in assay [5], 95.4%; in assay [6] it was 100%. The growth in assay [7] was 115%.

Regarding `CC1(O)OC(COc2ccc(Cl)cc2)COC1O` (centres undefined), the growth in assay [1] was 112%; in assay [2], 106%; in assay [3], 101%; in assay [4] it was 90.4%; in assay [5], 103%; in assay [6], 109%. In addition, the growth in assay [7] is 108%.

On to `O=C(N/N=C\c1cc(Br)cc(Br)c1O)N/N=C/c1cc(Br)cc(Br)c1O`, for which the growth in assay [2] was 66.9%; in assay [3], 56.3%; in assay [4], 52.1%; in assay [5] it was 31.2%; in assay [7], 66.7%.

As to `O=C(CCl)N1CCN(C/C=C/c2ccccc2)CC1`, the growth in assay [1] was 94%; in assay [2] it was 85%; in assay [3], 90.3%; in assay [4], 62.1%; in assay [5], 68.5%; in assay [6], 125%. In addition, the growth in assay [7] was 112%.

Consider `CC(=O)c1ccc(N=C(C#N)C2=C(O)c3ccccc3C2=O)cc1`, for which the growth is 98.3% in assay [1]; 110% in assay [2]; 114% in assay [3]; 83.1% in assay [4]; 106% in assay [5]; 98.1% in assay [6]. Besides, the growth in assay [7] is 107%.

`CCOC(=O)c1cc(/C=C/c2cccc(Cl)c2)on1`: the growth in assay [1] is 87.2%; in assay [2], 83%; in assay [3], 84.2%; in assay [4], 13.9%; in assay [5], -57.7% (active); in assay [6], 97.2%. Further, in assay [7], the growth was 57.4%.

In the case of `COc1ccccc1C1OC2=Nc3cc(C)c(C)cc3NC2C1=O` (centres undefined), the growth in assay [1] was 88.6%; in assay [2], 82.5%; in assay [3], 73.9%; in assay [4] it was 56.8%; in assay [5], 39.2%; in assay [6] it was 105%. In addition, the growth in assay [7] was 93%.

In the case of `CCN(CC)CCNc1ccc(CO)c2sc3ccccc3c(=O)c12`, the growth in assay [1] is 70%; in assay [2] it was 38.1%; in assay [3], 29.5%; in assay [5] it was 23.7%; in assay [6] it was 40.6%; in assay [7], 42.5%.

As to `Cc1c(O)cnc2nn(-c3ccccc3)c(=N)n12`, the growth in assay [1] is 108%; in assay [2], 107%; in assay [3] it was 102%; in assay [4], 97.5%; in assay [5] it was 101%; in assay [6], 98.4%. Besides, in assay [7], the growth is 95.8%.

Turning to `CC(=O)Cc1cc(-c2cc(CC(C)=O)[nH]n2)n[nH]1`, the growth is 88.4% in assay [1]; 103% in assay [2]; 98.5% in assay [3]; 93.2% in assay [4]; 103% in assay [5]; 112% in assay [6]. The growth in assay [7] is 105%.

As to `Oc1ccccc1O`, the growth in assay [1] was 96%; in assay [2] it was 110%; in assay [3], 94.7%; in assay [4], 82.5%; in assay [5], 87.6%; in assay [7], 86.5%.

With `CC(C)(O)C#CC#CC(C)(C)O`, the growth in assay [2] is 103%; in assay [3], 104%; in assay [4], 101%; in assay [5], 96.5%; in assay [6] it was 96.4%; in assay [7] it was 108%.

On to `CC1(C)S(=O)(=O)OCCOS1(=O)=O`, for which the growth in assay [1] was 100%; in assay [2], 103%; in assay [3] it was 101%; in assay [4] it was 97.1%; in assay [5] it was 94.6%; in assay [6], 113%. Also, the growth in assay [7] was 106%.

Take `CC(=O)C1CCCCC1`: the growth in assay [1] is 99.9%; in assay [2], 104%; in assay [3], 100%; in assay [4], 97.9%; in assay [5], 102%; in assay [6], 103%. In addition, the growth in assay [7] is 100%.

Regarding `CC12CC3CC1C(C(=O)O2)C3C(=O)O` (centres undefined), the growth in assay [1] was 122%; in assay [2], 109%; in assay [3] it was 102%; in assay [4], 108%; in assay [5], 118%; in assay [6] it was 95.8%. The growth in assay [7] is 101%.

For the compound `CC1CCCCN1C(=S)Nc1ccc(S(=O)(=O)N2CCCCC2)cc1` (centres undefined), the growth in assay [1] is 93.4%; in assay [2], 96.3%; in assay [3] it was 93.2%; in assay [4], 102%; in assay [5], 91.5%; in assay [6] it was 112%. The growth in assay [7] was 97.1%.

`O=C(O)CCCCNC(=O)c1ccccc1`: the growth was 103% in assay [1]; 113% in assay [2]; 107% in assay [3]; 101% in assay [4]; 101% in assay [5]; 94.3% in assay [6]. For the same compound, the growth in assay [7] was 99%.

For `O=C(c1ccc(Cl)cc1)c1ccccc1Cl`, the growth in assay [1] is 91.7%; in assay [2] it was 106%; in assay [3] it was 121%; in assay [4], 95.7%; in assay [5] it was 87.9%; in assay [6] it was 92.6%. In addition, the growth in assay [7] was 119%.

On to `O=C1N(C[P+](c2ccccc2)(c2ccccc2)c2ccccc2)CCCN1C[P+](c1ccccc1)(c1ccccc1)c1ccccc1`, for which the growth is 103% in assay [1]; 105% in assay [2]; 109% in assay [3]; 98.7% in assay [4]; 97% in assay [5]; 111% in assay [7].
